Several values for one entry are separate records, joined by “and”; a condition that tells them apart may be missing. Equal entries are not always repeated. About 31,000 (8.9%) of roughly 350,000 compounds were called active. Another 15% or so got no clear call; they are omitted. The list comes from a sample in which actives are over-represented; it also holds similar structures and randomly drawn compounds. Where a call stands in place of a potency, no number is given. Values without a mark were called inactive. Calls come from the whole dose curve; as a rule, active = well fitted inhibition curve with a large enough effect; inconclusive = small, poorly fitted or top-dose-only effect; inactive = no such curve, though single readings can be large or run the other way.
Molecular target: Histone-lysine N-methyltransferase EHMT2 (Homo sapiens) (UniProt Q96KQ7)
Sequence (Q96KQ7 913-1193 limits assumed): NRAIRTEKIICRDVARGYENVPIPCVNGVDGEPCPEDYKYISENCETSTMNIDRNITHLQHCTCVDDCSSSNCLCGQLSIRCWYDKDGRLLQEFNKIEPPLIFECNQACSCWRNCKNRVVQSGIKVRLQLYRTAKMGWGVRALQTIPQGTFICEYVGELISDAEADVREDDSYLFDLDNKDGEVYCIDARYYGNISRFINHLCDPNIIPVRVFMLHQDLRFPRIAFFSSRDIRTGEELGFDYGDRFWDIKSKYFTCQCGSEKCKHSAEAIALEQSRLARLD
Assay: qHTS Assay for Inhibitors of Histone Lysine Methyltransferase G9a; note: nearly all actives have a fitted effect of over 75% in size
Conditions: G9a H3K9 monomethylation, AlphaScreen, 2 h; series mostly up to 59 µM
Procedure, shortened: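 Compounds were preincubated with 20 nM G9a for 15 min, after which biotinylated H3K9 peptide (500 nM) and SAM (20 uM) started a 2 h room-temperature reaction. Monomethylated product was quantified by antibody-based AlphaScreen chemiluminescence.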
Potency is the fitted concentration of half-maximal effect.

Structure (SMILES)	Potency	activity, negative = inhibition
COc1cc(C(=O)N2CCN(C(=O)COc3cccc(C)c3)CC2)cc(OC)c1OC	inactive	
O=C(NCCc1ccc(F)cc1)c1ccc(S(=O)(=O)N2CCCCC2)cc1		-29.8% [at 102 µM]
CCOc1ccc(Nc2oc(/C=C/c3ccc(F)cc3)nc2C#N)cc1	inactive	
Cc1cc(O)c(NC(=O)c2ccc(C)c([N+](=O)[O-])c2)cc1C	inactive	
CC(C)(C)NS(=O)(=O)c1ccc(NC(=O)C2CCCO2)cc1 (stereo not drawn)	inactive	
Cc1ccc(-n2c(SCC(=O)Nc3cccc(F)c3)nc3c(oc4ccccc43)c2=O)cc1C	inactive	
CSc1ncccc1C(=O)Nc1nc2ccc(F)cc2s1	inactive	
CCCn1c2ccccc2c2cnn(CC(=O)N(C)c3ccccc3CC)c(=O)c21	inactive	
O=C(CSc1ncc(-c2ccccc2)[nH]1)Nc1ccc(F)cc1F	inactive	
COc1ccc(/C(C)=N\NC(=O)c2ccc(-c3ccccc3)cc2)c(F)c1	inactive	
COc1ccc(CN(C)C(=O)c2cc(-c3ccc(C)cc3C)nc3ccccc23)c(OC)c1OC	inactive	
O=C1NCCn2nc3ccccc3c21		16.4% [at 2.33 µM]
CN(Cc1ccccc1)C(=O)c1cc2c(=O)n(C)c3ccccc3c2s1	inactive	
COC(=O)c1c(NC(=O)c2cc(=O)c3c(C)cc(C)cc3o2)sc2c1CCCC2	inactive	
O=S(=O)(c1ccccc1)c1nc(-c2ccccc2)oc1NCCCN1CCOCC1	inactive	
Cc1ccc2nc(SC(C)C(=O)NCc3ccco3)[nH]c2c1 (stereo not drawn)	39.8 µM (active)	
Brc1ccc2c(c1)NC(c1cccnc1)=NC(c1ccccc1)=N2	inactive	
CCCCn1c(=S)[nH]c2cc(S(=O)(=O)N3CCCCC3)ccc21	1.78 µM (active)	
CC(C)C(c1nnnn1C1CCCCC1)N1CCN(C(=O)c2ccco2)CC1 (stereo not drawn)	inactive	
COc1cc(NS(=O)(=O)c2ccc(NC(=O)c3ccc([N+](=O)[O-])cc3)cc2)ncn1	inactive	
COc1cc(C(=O)Nn2c(CC(C)C)nc3ccccc3c2=O)cc(OC)c1OC	inactive	
O=C(Nc1cccc([N+](=O)[O-])c1)N1CCc2ccccc2C1	inactive	
Cc1ccc(NC(=O)Nc2sc3nc4n(c(=O)c3c2C)CCC(C)CC4)c(Cl)c1 (stereo not drawn)	inactive	
COc1ccc(C2=NN(C(=O)CSc3nnnn3C)C(c3ccco3)C2)cc1 (stereo not drawn)	inactive	
COc1ccc(OCC(=O)Nc2nnc(-c3ccco3)s2)cc1	50.1 µM (active)	

Structure (SMILES)	Potency	activity, negative = inhibition
COCC(C)N=CC1=C(O)CC(C)(C)CC1=O (stereo not drawn)	inactive	
O=C(CSc1nnc(-c2ccc(NS(=O)(=O)c3ccccc3)cc2)o1)NCC1CCCO1 (stereo not drawn)		4.29% [at 102 µM]
Cc1cccc(N2CCN(C(=O)c3oc(=O)c4ccccc4c3-c3ccccc3)CC2)c1C	inactive	
Cc1ccc(NNC(=O)c2c(F)cccc2Cl)cc1Cl		-32% [at 102 µM]
N#CC1=C(N)N(c2ccccc2)C2=C(C(=O)CCC2)C1c1ccccc1 (stereo not drawn)	inactive	
FC(F)Oc1ccc(NC(=S)NCc2ccco2)cc1Cl	50.1 µM (active)	
O=c1[nH]c(=O)c2nc3ccccc3nc2[nH]1		-3.42% [at 12.7 µM] and 46.4% [at 12.7 µM]
CCOC(=O)C1CCCN(S(=O)(=O)c2ccc3c(c2)C(C)(C)C(=O)N3C)C1 (stereo not drawn)		-2.18% [at 102 µM]
O=S(=O)(c1ccccc1)c1nc(-c2ccccc2F)oc1NCc1cccnc1		-3.34% [at 102 µM]
COc1ccc(/C=C2/C(=O)OCc3cc(OC)c(OC)cc32)c(OC)c1	inactive	
CCN(CC(=O)Nc1ccc(OC)cc1)C(=O)CSCc1ccc(C)cc1		-8.18% [at 12.7 µM]
COc1ccccc1C(=O)NC(=S)Nc1ccccc1N1CCCCC1	inactive	
Cc1ccc(-c2n[nH]c(=S)n2/N=C/c2cc3c(cc2[N+](=O)[O-])OCO3)cc1	1.26 µM (active)	
CCOC(=O)c1cc2c(=O)n3ccccc3nc2n(CC2CCCO2)c1=NC(=O)c1ccccc1Br (stereo not drawn)	inactive	
CCOC(=O)c1c(NC(C)=O)c2c3c(sc2n1Cc1c(C)cc(C)cc1C)CCCC3	inactive	
Cc1ccnc(NC(=O)CCNS(=O)(=O)c2ccc(C)c(C)c2)c1	inactive	
CC(C)Nc1nnc(SC(C)C(=O)N(C)C2CCCCC2)s1 (stereo not drawn)		7.92% [at 0.501 µM]
Cc1ccc(C)c(Cn2c(C(=O)O)c(CNCc3cccs3)c3ccccc32)c1	inactive	
CCN(CCCNC(=O)c1cc(Nc2ccc(OC)cc2)nc2ccccc12)c1cccc(C)c1	inactive	
Cc1ccc(-c2cn3c(n2)sc2cc(C(=O)NCCCc4ccccc4)ccc23)cc1	inactive	
CCCCn1c(=O)c(CCC(=O)OCC(=O)Nc2ccc(C)c(Cl)c2)nc2ccccc21	inactive	
COc1ccc(OC)c(-n2c(-c3ccn[nH]3)n[nH]c2=S)c1	14.1 µM (active)	
O=C(c1cc(-c2ccc(O)cc2)on1)N1CCOCC1	inactive	
Cc1c(C)c(C)c(S(=O)(=O)NCCc2ccccn2)c(C)c1C	inactive	
Cc1cnc(C)c(N2CCN(C(=O)C3CCC(=O)N(CCc4cccc(F)c4)C3)CC2)n1 (stereo not drawn)	inactive	

Structure (SMILES)	Potency	activity, negative = inhibition
COc1ccccc1CNS(=O)(=O)CC12CCC(CC1=O)C2(C)C (stereo not drawn)	inactive	
COc1cc(Cl)c(S(=O)(=O)n2cnc(C)c2)cc1Cl	inactive	
CC(=O)c1sc(N2C(=O)c3oc4ccccc4c(=O)c3C2c2ccc(C)cc2)nc1C (stereo not drawn)	2 µM (active)	
O=C(Nc1n[nH]c(C(F)(F)F)n1)c1cccs1	inactive	
COCCNc1ncnc2c1c(-c1ccccc1)cn2-c1ccc(C)c(Cl)c1	inactive	
CCSc1ccccc1C(=O)Nc1ccc2c(c1)OCO2	3.98 µM (active)	
COc1ccccc1NC(=O)c1oc2ccccc2c1NC(=O)C(C)C	inactive	
CCN(CC)CCCNC(=S)N(CCO)Cc1cc2cc3c(cc2[nH]c1=O)OCO3	inactive	
Cc1cccc(-n2c(Cc3cc(=O)[nH]c(=O)[nH]3)nnc2SCC(=O)Nc2cccc(C(F)(F)F)c2)c1	inactive	
COc1ccc(N2CC(NS(=O)(=O)c3ccc4ccccc4c3)CC2=O)cc1 (stereo not drawn)	inactive	
CCCC12CN3CC(C)(CN(C1)C3c1ccccc1Cl)C2=O (stereo not drawn)	inactive	
NS(=O)(=O)c1ccc(NC(=O)C(=O)Nc2ccc3nc4n(c(=O)c3c2)CCCCC4)cc1	inactive	
CC(=O)N1CCc2cc(S(=O)(=O)NC(Cc3ccccc3)C(=O)NCc3ccc(C)cc3)ccc21 (stereo not drawn)	inactive	
C/C(=N/Nc1nc(-c2ccccc2)c(CC(=O)O)s1)c1ccccc1	1.78 µM (active)	
Cc1ccc(NC(=O)CSc2nc3ccccc3c3nc(CCn4cncc4C)nn23)cc1F	inactive	
Cc1ccc(S(=O)(=O)NCC(=O)N(CC(=O)NCC2CCCO2)c2cccc(F)c2)cc1 (stereo not drawn)	inactive	
CCOC(=O)c1c(-c2ccccc2)oc2cc(Br)c(O)cc12	inactive	
CCOC(=O)c1c(NC(=S)NC(=O)c2ccco2)sc2c1CCCC2		-1.7% [at 102 µM]
COc1ccc(NC(=O)CCc2nnc3n(CC(C)C)c(=O)c4ccccc4n23)cc1OC	inactive	
Cc1ccc(S(=O)(=O)N2CCCCC2)cc1C(=O)N(C)CC(=O)Nc1cccc(F)c1	inactive	
CCCCNC(=O)CSc1nc2ccc(NC(=O)CSc3nnc(N)s3)cc2s1	2 µM (active)	
CC(OC(=O)/C=C/c1ccccc1)C(=O)Nc1ccc(C(N)=O)cc1 (stereo not drawn)		0.935% [at 12.7 µM]
O=c1cc(CN2CCN(S(=O)(=O)/C=C/c3ccccc3)CC2)c2ccc(O)cc2o1	inactive	
COc1ccc(CNC(=O)Cn2nnc(-c3ccc(S(C)(=O)=O)cc3)n2)cc1	inactive	
O=C1CN(C(=O)Nc2ccccc2C(F)(F)F)C(c2ccccc2)c2c(sc3c2CCCC3)N1 (stereo not drawn)	inactive	

Structure (SMILES)	Potency	activity, negative = inhibition
O=C(Nc1ccc(Br)cc1)c1ccc(Br)c(S(=O)(=O)NCc2ccccc2)c1	inactive	
COc1ccccc1CNC(=O)c1ccc(NC(=O)N2CC(C)Sc3ccccc32)cc1 (stereo not drawn)	inactive	
COc1cc2c(cc1OC)C(c1cccc([N+](=O)[O-])c1)=NCC2	inactive	
Nc1nnc(SCn2nnc3ccccc3c2=O)s1	28.2 µM (active)	
CCOc1ccc(C(O)Cn2c(=N)n(CCN3CCCCC3)c3ccccc32)cc1 (stereo not drawn)	50.1 µM (active)	
C=CCn1c(CSc2nc3ccccc3s2)nnc1SCC(=O)NCc1ccco1	44.7 µM (active)	
COc1cccc(/C=N/NC(=O)c2[nH]nc3c2CCc2ccccc2-3)c1O	50.1 µM (active)	
CSCCC1NC2(C(=O)Nc3ccc(Cl)cc32)[C@@H]2C(=O)N(C3CCCC3)C(=O)[C@H]12 (stereo partly drawn)	50.1 µM (active)	
CC1(c2ccc(Cl)cc2Cl)NC(=O)N(CC(=O)Nc2cccnc2Cl)C1=O (stereo not drawn)	inactive	
CC(C)OC(=O)CN1CCN(c2ccc(Cl)cc2)CC1	inactive	
CC(=O)c1ccc(NC(c2ccc(F)cc2)c2nnc(-c3ccccc3)o2)cc1 (stereo not drawn)	inactive	
Cc1ccc(CNC(=O)CCS(=O)(=O)c2ccc3c(c2)CC(C)N3C(=O)C2CC2)o1 (stereo not drawn)		17.4% [at 0.0925 µM]
Cc1ccc(S(=O)(=O)N2CCN(C(=O)c3ccccc3-c3nc4ccccc4s3)CC2)c(C)c1	inactive	
CN(C)CCn1c(=S)[nH]c2ccc(Cl)cc2c1=O	50.1 µM (active)	
Cc1onc(-c2ccccc2)c1C(=O)NNC(=S)NC(=O)c1ccc(F)cc1	31.6 µM (active)	
Cc1cccc2nc(-c3ccc(Cl)s3)c(Nc3ccc4c(c3)OCCO4)n12	10 µM (active)	
Cc1nc2sc(C)c(C)n2c(=O)c1S(=O)(=O)NCCc1ccc(Cl)cc1	inactive	
O=C(Cn1cc(SCc2cccc(Cl)c2)c2ccccc21)N1CCCCC1	inactive	
Cc1cccc(NC(=O)N2CCC(CN3CCc4ccccc4C3)CC2)c1C	inactive	
Cc1ccc(SCC(=O)Nc2ccc3oc(-c4ccccc4F)nc3c2)cc1	inactive	
Cc1c(NC(=O)c2cc(=O)c3ccccc3o2)c(=O)n(-c2ccccc2)n1C	inactive	
O=C(NCc1cccnc1)C(=O)Nc1nc(-c2ccccc2)cs1	inactive	
COc1ccc(OCc2cc(C(=O)N3CCCC3)no2)c2ccccc12	39.8 µM (active)	

Source: PubChem BioAssay AID504332 (National Center for Advancing Translational Sciences (NCATS), 2011)
